Screening data deposited in PubChem BioAssay by National Center for Advancing Translational Sciences (NCATS).
Most compounds without a hit are left out; they make up all but 8% or so of the library.
SW480 rereplic: inducers of DNA re-replication in SW480 colon cancer cells | SW480 DNA re-replication, Hoechst DNA content imaging, 48 h | Potency, µM (titrated, usually from 46.1 µM), without a hit: at the highest dose re-replication activation, usual class: activators | actives 1.8% (n = 340,000); also: % of control where 0% means no effect; nearly all actives have a fitted effect of over 55% in size
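First, 250 cells per well were seeded. Next, compound or vehicle (23 nL) was pinned in, plates sat 48 hr at 37 C. Finally Hoechst was added for 40 min before fluorescence scanning.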
KB-V1 MDR tox: KB-V1 MDR subline cytotoxicity; KB-V1 MDR cells viability, CellTiter-Glo, 72 h; Potency, µM (doses to about 46.1 µM), most hits filed as cytotoxic; actives 3.4% (n = 400,000); AID 1347076; also: % is scaled to controls: 0 for no effect and ±100 for the full control effect; nearly all actives have a fitted effect of over 60% in size
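Luminescent ATP read-out (CellTiter-Glo, 10 min) measures survival of drug-selected KB-V1 MDR cells after 72 h, 37 degrees C compound exposure. Medium: phenol-red-free DMEM, 10% FBS. Values from fitted concentration-response curves.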
HT1080NT lethal: kills 2HG-producing HT-1080-NT fibrosarcoma cells; Potency, µM (series often up to 46.1 µM), inactives show at the highest dose activity, negative = less viability, most hits filed as cytotoxic; HT-1080-NT fibrosarcoma viability, CellTiter-Glo ATP luminescence, 48 h; actives 1.6% (n = 360,000);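 also: NT is the 2HG producing partner of a matched IDH1 knockdown line; 0% = DMSO-treated cells and -100% = media-only wells without cells; nearly all actives have a fitted effect of over 55% in size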
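Fibrosarcoma NT cells, 750 per well in 5% FBS RPMI, were exposed to compound for 48 hours. Viability: CellTiter-Glo luminescence.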
KB-3-1 tox: kills parental KB-3-1 adenocarcinoma cells | KB-3-1 viability, CellTiter-Glo ATP luminescence, 72 h | actives 1.4% (n = 400,000) | Potency, µM (doses to about 46.1 µM), hits mostly cytotoxic | AID 1347075; also: % is scaled to controls: 0 for no effect and ±100 for the full control effect; nearly all actives have a fitted effect of over 60% in size
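Cytotoxicity in the drug-sensitive parental line KB-3-1 was scored as loss of CellTiter-Glo luminescence following 72 h incubation with compound. Values come from curve fitting of normalized concentration-response data.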
HT1080 IDH1KD tx: HT-1080 IDH1 knockdown cell toxicity (counter line); HT-1080 IDH1 knockdown viability, ATP luminescence, 48 h; AID 686971; Potency, µM (titrated, usually from 46.1 µM), without a hit: at the top dose activity, negative = toxicity, most hits filed as cytotoxic; actives 2% (n = 360,000);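 also: 0% = DMSO wells and -100% = cell-free medium wells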
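Knockdown cells (IDH1KD HT-1080) received compounds 2 h after plating at 750 cells/well and were kept 48 h at 37 °C in 5% FBS RPMI. A CellTiter-Glo luminescence read gave % activity for curve fitting.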
MCF10A rereplic: induces DNA re-replication in MCF 10a normal breast cells; actives 2.9% (n = 350,000); Potency, µM (doses to about 46.1 µM), for the others: top-dose activity, positive = re-replication, usual class: activators; MCF 10A DNA re-replication, Hoechst nuclear intensity, 48 h; also: % of control where 0% means no effect; nearly all actives have a fitted effect of over 50% in size
* hit, by the source's call; i = inactive; ? = inconclusive; / = not tested or not shown; [ ] = dose if it differs, or a comment. Calls follow the shape of the dose curve; as a rule, active = well fitted curve in the direction sought with a large enough effect; inconclusive = small, poorly fitted or top-dose-only effect, or another doubt; inactive = no such curve, though single readings can be large; an effect the other way counts as inactive or inconclusive. Potency is read from the fitted curve at half-maximal effect.

SMILES | SW480 rereplic | KB-V1 MDR tox | HT1080NT lethal | KB-3-1 tox | HT1080 IDH1KD tx | MCF10A rereplic
CCc1cc(C(=O)Cc2cnn(-c3ccccc3)c2)c(O)cc1O | -9% | 23µM* | -2% | i | -17% | ?
COc1cccc(-c2csc(N3CCN(C(=O)C4CCCCC4)CC3)n2)c1 | 4% | 18µM* | 2% | ? | -4% | 15µM*
CCOC(=O)c1c(C)n(C)c2ccc(OCC(O)Cn3nc(C)c(Br)c3C)cc12 (stereo not given) | 9% | ? | -4% | ? | -1% | 15µM*
CC(NCc1cccc(OCc2ccccc2)c1)C(O)c1ccccc1 (stereo not given) | ? | i | 1% | i | 4% | 9%
Oc1ccccc1N=N/C(=N/Nc1ccccc1O)c1ccccc1 | -12%[9.22 µM] | i | 2% | i | 4% | 7%
COc1cc(-c2c(-c3ccsc3)sc3ccccc23)cc(OC)c1OC | -3% | i | -13% | i | -9% | ?
COCCn1c(=N)c(C(=O)NCc2ccco2)cc2c(=O)n3ccccc3nc21 | ? | i | -10% | i | ? | 10µM*
COc1ccc(C(CCNC(C)c2ccccc2)c2ccc(F)cc2)cc1 (stereo not given) | -52% | 12µM* | ? | ? | 18µM* | ?
COc1ccc(-c2csc(N(CC3CCCO3)C(=O)c3ccco3)n2)cc1 (stereo not given) | ? | i | -14% | ? | -26% | 16µM*
COC(=O)c1c(NC(=O)c2ccn(C)n2)sc2c1CCC2 | -6% | i | 8% | i | 9% | -10%
Cn1cccc1/C=C1\Cc2ccccc2C1=O | 5% | i | 6% | i | 15% | 8%
COc1ccc(Cl)cc1NC(=O)c1cc2nc(-c3ccc(C)cc3)cc(C(F)(F)F)n2n1 | / | i | / | ? | / | /
Cc1ccc(C(=O)c2no[n+]([O-])c2C(=O)c2ccc(C)cc2)cc1 | 5.2µM* | i | ? | i | ? | 7.3µM*
Cc1ccc(Cn2cccc2/C=C2/C(=N)N3C=CSC3=NC2=O)cc1 | 8% | i | -25% | i | ? | 14%
CCN1C=C(C(=O)OC)C(c2cccc(OC)c2OC)C(C(=O)OC)=C1 | 16µM* | ? | 0% | i | 13% | ?
COc1cc2cnc(-c3ccccc3)c(-c3ccc(C#N)cc3)c2cc1OC | 0% | i | 0% | 13µM* | 9% | -6%
O=C(Nc1cc(S(=O)(=O)N2CCOCC2)ccc1Cl)c1cc([N+](=O)[O-])ccc1Cl | 12µM* | ? | 9.2µM* | ? | 21µM* | 81%
O=[N+]([O-])c1ccc(N/N=C/c2ccc(O)c(O)c2O)c(S(=O)(=O)N2CCOCC2)c1 | 11% | i | -16% | i | -13% | -1%
Cc1cc2nc(N3C(=O)CNC3=S)sc2cc1C | ? | 16µM* | -22% | ? | -16% | 15µM*
CCn1c(CNC(=O)c2ccc(OC)cc2)nnc1SCC(=O)Nc1ccc(F)cc1 | / | i | / | i | / | /
Cc1cc(C)n2c(Nc3c(C)cccc3C)c(-c3ccccn3)nc2n1 | / | ? | ? | ? | 18µM* | /
COc1ccc(C(=O)NNC(=O)c2ccccn2)cc1 | 9% | i | 21µM* | ? | 18µM* | 3%
Clc1ccc(-c2nc(NCCCN3CCOCC3)c3ccccc3n2)cc1 | ? | ? | 23µM* | i | ? | 10%
CCOC(=O)c1ccccc1NC(=O)Cn1cc(C(=O)c2cccc(OC)c2)c(=O)c2ccc(C)nc21 | / | i | / | i | / | /
CNCc1c(OCc2ccccc2F)ccc2ccccc12 | ? | 12µM* | 18µM* | i | ? | ?
SMILES | SW480 rereplic | KB-V1 MDR tox | HT1080NT lethal | KB-3-1 tox | HT1080 IDH1KD tx | MCF10A rereplic
O=C(C[n+]1cccc2ccccc21)c1ccc(NC(=O)c2ccccc2)cc1 | -3% | i | -9% | i | -8% | 0%
Cn1nnnc1SCC(=O)Nc1ccc(Oc2ccc(Cl)cc2)cc1 | 15µM* | i | -15% | i | ? | 8.2µM*
CN1CCN(C2=Cc3ccccc3Sc3cc(F)c(F)cc32)CC1 | 1% | i | ? | ? | ? | -14%
CC(C)(C)c1ccc(C(=O)CCCN2CCC(OC(c3ccccc3)c3ccccc3)CC2)cc1 | -3% | / | / | / | / | 12µM*
Cc1ccc2nc(-c3ccncc3)c(Nc3ccc(C(C)C)cc3)n2c1 | / | i | / | i | / | /
CCn1cc(/C=N/NC(=O)c2cc3c(ccc4ccccc43)o2)c2ccccc21 | ? | 18µM* | -24% | ? | -26% | ?
O=C(CCc1ccccc1)NC(NC(=S)Nc1ccc(Br)cc1)C(Cl)(Cl)Cl (stereo not given) | -2% | i | 18µM* | i | ? | -4%
CN(C)c1ccc(/C=C/c2ccnc3ccc(Br)cc23)cc1 | / | i | / | i | / | /
Cc1nc(S(=O)(=O)N(C)c2ccccc2)c(C#N)c(C)c1Cl | 9.2µM* | i | ? | ? | ? | ?
COc1ccccc1Cc1c(-c2cccc(Cl)c2)nc2ccc(Br)cn12 | / | i | -2% | i | -5% | /
CCOC(=O)C(=O)c1c(-c2ccc(C)cc2)nc2ccccn12 | -57% | i | -3% | i | -2% | ?
CN1CCN(C(=O)c2cc3nc(-c4ccccc4)cc(-c4ccccc4)n3n2)CC1 | ? | i | 15µM* | i | ? | 13µM*
CCCC(=O)N1CCN(c2ccc(NC(=S)NC(=O)CC)cc2)CC1 | -6% | 23µM* | 22% | i | 2% | 0%
Cc1ccc2c(c1)N(C)/C(=C/c1cccc[n+]1C)S2 | ? | i | 21µM* | 0.92µM* | 10µM* | ?
Cc1cccn2c(=O)c3cc(C(=O)NCc4ccc(F)cc4)c(=N)n(CCCN4CCOCC4)c3nc12 | 8.2µM* | i | -24% | i | -6% | ?
N/C(=N\OC(=O)c1ccc(Cl)c(Cl)c1)c1ccccn1 | 2% | i | 13% | i | ? | 6%
Cc1cnc(C(=O)Nc2ccc(OC(F)(F)F)cc2)cn1 | 11% | ? | -1% | 15µM* | -9% | 15%
O=C(Nc1ccc(F)c(F)c1)C1CCN(S(=O)(=O)c2cccc3nonc23)CC1 | -5% | 12µM* | ? | ? | -14% | 12%
Cc1cccc(NC(=S)NC2CCN(Cc3ccccc3)CC2)c1C | ? | i | -3% | i | -3% | 5%
COC(=O)c1c(NC(=O)c2cc3nc(-c4ccc(Br)cc4)cc(C(F)(F)F)n3n2)sc2c1CCCC2 | / | i | / | i | / | /
CN(C)c1ccc(C(CNS(=O)(=O)c2ccc(Br)cc2)N2CCOCC2)cc1 (stereo not given) | / | i | / | i | / | /
